Molecules are shown by their SMILES. Among all 360,000 compounds or so, about 2,300 (0.64%) were called active. The list comes from a sample in which actives are over-represented; it also holds similar structures and randomly drawn compounds. A number with no mark means an inactive call.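 The calls were made as follows: active = compounds giving at least 50% protection of heart cells from peroxide-induced death in the single-dose screen, raw or plate-pattern-corrected value; inactive = the rest.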

The nature of the experiment: cardioprotection against H2O2-induced cell death, primary screen, uHTS, H9c2 cells, ATPLite luminescence (AID 588492).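 Also: 0% = DMSO wells with peroxide and 100% = DMSO wells without peroxide.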 As to conditions: H9c2 cardiomyocytes, H2O2 injury protection, 2 h, at 20 µM, stronger effect = higher value.
`COC(=O)C1=C(c2c(C)noc2C)C[C@@H]2CC[C@H]1N2C(=O)NCc1ccc2c(c1)OCO2`: the protection from H2O2 cell death is -2.4%. Consider `O=C1N=c2ccccc2=C/C1=C\c1c(O)[nH]c(=S)[nH]c1=O`, for which the protection from H2O2 cell death is 51.8% (active). As for `Cc1cccc(OP(=O)(Oc2cccc(C)c2)OC(c2ccccc2)C(F)(F)F)c1` (stereo not given), the protection from H2O2 cell death is -8.9%. Regarding `CCCCn1c(=O)c(C(=O)Nc2ccccc2Cl)c(O)c2ccccc21`, the protection from H2O2 cell death was 28.7%. The value for `CCN1CCN(C(=O)Cc2coc3cc(C)cc(C)c23)CC1` was 5.6%; that for `CCCCCn1c(=O)c(C(=O)NCc2ccccc2)c(O)c2ccccc21` was 46.9%; that for `CC1C(=O)OC2CCN3CC=C(COC(=O)C(C)(O)C1(C)O)C23` (stereo not given) was 1.6%. In the case of `COc1ccccc1N=Nc1c(O)[nH]c(=S)[nH]c1=O` it was -6.6%; in that of `CCCCCn1c(=O)c(C(=O)NCc2ccccn2)c(O)c2ccccc21`, 53.7% (active). The value for `CCN1C(=O)C(=Cc2c(C)n(CC(=O)NCC3CCCO3)c3ccccc23)C(=O)N(CC)C1=S` (stereo not given) was -2.5%; that for `CCn1cc(CN2CCCC(C(=O)c3cccc(C(F)(F)F)c3)C2)cn1` (stereo not given) was -6.7%; that for `Fc1ccc(C2N3CCCN23)cc1` (stereo not given) was 1.5%. Regarding `NC(=O)Cn1cc(C(=O)c2ccccc2F)c2ccccc21`, the protection from H2O2 cell death is 8.7%. Consider `CCN1CCN(c2nc3c(c(=O)[nH]2)CCC3)CC1`, for which the protection from H2O2 cell death is 63% (active). As for `Cc1ccc2c(c1)=C/C(=C\c1c(O)[nH]c(=O)[nH]c1=O)C(=O)N=2`, the protection from H2O2 cell death was 60.8% (active). For the molecule `O=C(NC(c1ccc(Cl)cc1)P(=O)(Oc1ccccc1)Oc1ccccc1)OCc1ccccc1` (stereo not given), the protection from H2O2 cell death is 7.3%. `O=C(CCNS(=O)(=O)c1ccccc1)Nc1ccc(Cl)cc1C(=O)c1ccccc1`: the protection from H2O2 cell death is -9.8%. For `O=c1[nH]c(O)c(C=Nc2cc(F)cc(F)c2)c(=O)[nH]1`, the protection from H2O2 cell death was 6.4%. Consider `C=CC12CN(C)[C@@H]3C4CO[C@H](C[C@H]41)[C@]1(C(=O)Nc4ccccc41)[C@@H]32` (stereo not given in full), for which the protection from H2O2 cell death is 3.5%. In the case of `Nc1ccc([N+](=O)[O-])cc1` it was -1.6%.
